In PubChem BioAssay (NCI):
Compounds without any hit were thinned out: in the full panel of roughly 83,000, 20% have a hit.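 The test compound was applied at a single concentration to cells in 96-well plates for 48 hours, and percent growth was recorded.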 The source made the active and inactive calls. The calls were made as follows: active = growth percent below 10; inactive = the rest.

What was measured:
Test in all cases: NCI-60 one-dose screen, 48 h (100 = growth as untreated, 0 = no growth, -100 = all killed)
Conditions in all cases: 10 µM unless noted
SR leukemia = system: SR leukemia
RPMI-8226 leukemia = system: RPMI-8226 leukemia
OVCAR-8 ovarian = system: OVCAR-8 ovarian
OVCAR-5 ovarian = system: OVCAR-5 ovarian
OVCAR-4 ovarian = system: OVCAR-4 ovarian
SK-OV-3 ovarian = system: SK-OV-3 ovarian
IGROV1 ovarian = system: IGROV1 ovarian
OVCAR-3 ovarian = system: OVCAR-3 ovarian
NCI/ADR-RES ovarian = system: NCI/ADR-RES ovarian
T-47D breast = system: T-47D breast
BT-549 breast = system: BT-549 breast
MDA-MB-435 melanoma = system: MDA-MB-435 melanoma
SW-620 colon = system: SW-620 colon
MCF7 breast = system: MCF7 breast
HCT-116 colon = system: HCT-116 colon
HCC-2998 colon = system: HCC-2998 colon
KM12 colon = system: KM12 colon
HS 578T breast = system: HS 578T breast

Measured: growth

O=[N+]([O-])c1ccc(NC(=S)N/N=C/c2cc3ccccc3n3nnnc23)cc1
inactive: RPMI-8226 leukemia 47.7% | OVCAR-8 ovarian 71.2% | OVCAR-5 ovarian 79.6% | OVCAR-4 ovarian 63.8% | SK-OV-3 ovarian 73.7% | IGROV1 ovarian 54.5% | OVCAR-3 ovarian 14.3% | NCI/ADR-RES ovarian 51.7% | T-47D breast 46.5% | BT-549 breast 80.4% | MDA-MB-435 melanoma 82.4% | SW-620 colon 24.4% | MCF7 breast 13.8% | HCT-116 colon 61.3% | HCC-2998 colon 54% | KM12 colon 66.9%
active: SR leukemia 4.33%

CCN(CC)CCOc1ccc(NC(=O)C(C(C)C)N2C(=O)/C(=C/c3ccc(Br)cc3)SC2=S)cc1 (centres undefined)
inactive: RPMI-8226 leukemia 19.5% | OVCAR-8 ovarian 25.6% | OVCAR-5 ovarian 66.4% | OVCAR-4 ovarian 70.5% | SK-OV-3 ovarian 113% | IGROV1 ovarian 82.2% | OVCAR-3 ovarian 94% | NCI/ADR-RES ovarian 80% | T-47D breast 93.1% | BT-549 breast 110% | MDA-MB-435 melanoma 97% | SW-620 colon 41.9% | MCF7 breast 19.3% | HCC-2998 colon 73% | KM12 colon 99.4%
active: SR leukemia -42% | HCT-116 colon -24.8%

CC/C(=C\c1ccc(OC)cc1)C(=O)c1ccc(OC)cc1
inactive: SR leukemia 108% | RPMI-8226 leukemia 32.2% | OVCAR-8 ovarian 74% | OVCAR-5 ovarian 103% | OVCAR-4 ovarian 77.2% | SK-OV-3 ovarian 106% | IGROV1 ovarian 67.2% | OVCAR-3 ovarian 211% | NCI/ADR-RES ovarian 86.7% | T-47D breast 85.8% | BT-549 breast 135% | MDA-MB-435 melanoma 73.1% | SW-620 colon 94.2% | MCF7 breast 107% | HCT-116 colon 90.8% | HCC-2998 colon 93.5%

COc1cccc(-c2nc3occn3c2-c2ccnc(NCCNS(=O)(=O)c3cccc4ccccc34)n2)c1
inactive: SR leukemia 110% | RPMI-8226 leukemia 102% | OVCAR-8 ovarian 97.4% | OVCAR-5 ovarian 123% | OVCAR-4 ovarian 102% | SK-OV-3 ovarian 83.5% | IGROV1 ovarian 89% | OVCAR-3 ovarian 103% | HS 578T breast 105% | T-47D breast 87.3% | BT-549 breast 105% | MDA-MB-435 melanoma 102% | MCF7 breast 95.5% | HCT-116 colon 99.9% | HCC-2998 colon 132% | KM12 colon 93.8%

NC(=O)CSSCC(N)=O
inactive: SR leukemia 85.2% | RPMI-8226 leukemia 91.4% | OVCAR-8 ovarian 101% | OVCAR-5 ovarian 105% | OVCAR-4 ovarian 111% | SK-OV-3 ovarian 109% | IGROV1 ovarian 97.8% | OVCAR-3 ovarian 114% | HS 578T breast 97.6% | T-47D breast 103% | MDA-MB-435 melanoma 91.6% | SW-620 colon 95.3% | MCF7 breast 103% | HCT-116 colon 91.6%

NS(=O)(=O)c1ccc(Cn2c(SCC(=O)N/N=C/c3ccccc3O)nc3ccccc3c2=O)cc1
inactive: SR leukemia 26.6% | RPMI-8226 leukemia 49.7% | OVCAR-8 ovarian 44.3% | OVCAR-5 ovarian 68.4% | OVCAR-4 ovarian 40.7% | SK-OV-3 ovarian 73% | IGROV1 ovarian 62.3% | OVCAR-3 ovarian 13.4% | NCI/ADR-RES ovarian 98.3% | T-47D breast 33.3% | BT-549 breast 56.1% | MDA-MB-435 melanoma 71.7% | SW-620 colon 60.4% | MCF7 breast 50% | HCT-116 colon 42.7% | HCC-2998 colon 50.7% | KM12 colon 39.2%

CN(C)CCn1c2ccc(Br)cc2c2nc3ccccc3nc21
inactive: SR leukemia 11.2% | OVCAR-8 ovarian 32.9% | OVCAR-5 ovarian 46.4% | OVCAR-4 ovarian 44% | SK-OV-3 ovarian 50.8% | IGROV1 ovarian 18% | OVCAR-3 ovarian 39.9% | NCI/ADR-RES ovarian 31.8% | T-47D breast 38.4% | BT-549 breast 84.4% | MDA-MB-435 melanoma 41.8% | SW-620 colon 17.5% | MCF7 breast 19.7% | HCT-116 colon 18.2% | HCC-2998 colon 47.3% | KM12 colon 35%
active: RPMI-8226 leukemia 9.2%

COc1cc(F)c(/C=C/c2cc(/C=C/c3cc(OC)c(OC)cc3F)on2)cc1OC
inactive: SR leukemia 46.9% | RPMI-8226 leukemia 68.2% | OVCAR-8 ovarian 87.1% | OVCAR-5 ovarian 97.6% | OVCAR-4 ovarian 101% | SK-OV-3 ovarian 105% | IGROV1 ovarian 79.5% | OVCAR-3 ovarian 36.1% | HS 578T breast 89.2% | T-47D breast 79% | BT-549 breast 91.4% | SW-620 colon 80.4% | MCF7 breast 70.6% | HCT-116 colon 60.3% | HCC-2998 colon 91.9% | KM12 colon 54.6%
active: MDA-MB-435 melanoma 7.63%

COCc1cnccc1NC1CCCCCC1
inactive: SR leukemia 101% | RPMI-8226 leukemia 104% | OVCAR-8 ovarian 96.3% | OVCAR-5 ovarian 108% | OVCAR-4 ovarian 98.6% | SK-OV-3 ovarian 111% | IGROV1 ovarian 110% | OVCAR-3 ovarian 102% | HS 578T breast 96% | T-47D breast 98.7% | BT-549 breast 119% | MDA-MB-435 melanoma 104% | SW-620 colon 99.3% | MCF7 breast 97.2% | HCT-116 colon 100% | HCC-2998 colon 103% | KM12 colon 100%

CC(=O)Nc1cccc(-c2ccc3c(c2)NC(=O)/C3=C\c2ccc[nH]2)c1
inactive: RPMI-8226 leukemia 15.8% | OVCAR-8 ovarian 56.4% | OVCAR-5 ovarian 38.4% | OVCAR-4 ovarian 53.1% | SK-OV-3 ovarian 48.8% | IGROV1 ovarian 43.4% | OVCAR-3 ovarian 69.6% | HS 578T breast 64.6% | T-47D breast 17.7% | BT-549 breast 43.2% | MDA-MB-435 melanoma 25.6% | SW-620 colon 37.9% | MCF7 breast 17.8% | HCT-116 colon 37% | HCC-2998 colon 57.1% | KM12 colon 14.5%
active: SR leukemia 9.65%

O=S(=O)(NCCNc1nccc(-c2c(-c3cccc(O)c3)nc3occn23)n1)c1ccc(C(F)(F)F)cc1
inactive: SR leukemia 110% | RPMI-8226 leukemia 105% | OVCAR-8 ovarian 102% | OVCAR-5 ovarian 138% | OVCAR-4 ovarian 118% | SK-OV-3 ovarian 95.8% | IGROV1 ovarian 73.8% | OVCAR-3 ovarian 113% | NCI/ADR-RES ovarian 105% | T-47D breast 79.2% | BT-549 breast 107% | MDA-MB-435 melanoma 45% | SW-620 colon 126% | MCF7 breast 67.2% | HCT-116 colon 90.1% | HCC-2998 colon 132% | KM12 colon 94.4%

NNC(=O)c1ccc(-n2nc(-c3ccccc3)c3ccccc32)cc1
active: OVCAR-3 ovarian 8.87%
inactive: SR leukemia 83.5% | RPMI-8226 leukemia 86.4% | OVCAR-8 ovarian 77% | OVCAR-5 ovarian 93.8% | SK-OV-3 ovarian 98.9% | IGROV1 ovarian 73.7% | HS 578T breast 73% | NCI/ADR-RES ovarian 91.5% | T-47D breast 38.1% | BT-549 breast 73.6% | MDA-MB-435 melanoma 93.9% | SW-620 colon 95.5% | MCF7 breast 74% | HCT-116 colon 82.2% | HCC-2998 colon 54.8% | KM12 colon 94.8%

CCSCC1CC(O)(c2ccccc2)CC(c2ccc(F)cc2)O1 (centres undefined)
inactive: OVCAR-8 ovarian 21.3% | OVCAR-5 ovarian 86.6% | SK-OV-3 ovarian 25.9% | IGROV1 ovarian 48.5% | NCI/ADR-RES ovarian 24.6% | HCC-2998 colon 69.3%
active: SR leukemia -22% | RPMI-8226 leukemia 8.79% | OVCAR-3 ovarian -13% | HS 578T breast -14.8% | T-47D breast -4.7% | BT-549 breast -0.126% | MDA-MB-435 melanoma 5.06% | SW-620 colon 8.68% | MCF7 breast -11.3% | HCT-116 colon 1.4% | KM12 colon -47.2%

O=C(/C=C/c1ccc(F)cc1)c1ccc(NC(=O)N2CCN(c3cc4c(cc3F)c(=O)c(C(=O)O)cn4C3CC3)CC2)cc1
inactive: SR leukemia 71.9% | RPMI-8226 leukemia 98.6% | OVCAR-8 ovarian 90.8% | OVCAR-5 ovarian 96.9% | OVCAR-4 ovarian 98.2% | SK-OV-3 ovarian 99.4% | IGROV1 ovarian 89.5% | OVCAR-3 ovarian 97.6% | NCI/ADR-RES ovarian 100% | T-47D breast 93.6% | BT-549 breast 75.7% | MDA-MB-435 melanoma 95.3% | SW-620 colon 92% | MCF7 breast 96.9% | HCT-116 colon 57.1% | HCC-2998 colon 103% | KM12 colon 100%

O=C(/C=C(O)/C=C/c1ccc(SC(F)(F)F)cc1)/C=C/c1ccc(SC(F)(F)F)cc1
inactive: SR leukemia 40.8% | RPMI-8226 leukemia 38.9% | OVCAR-8 ovarian 96% | OVCAR-5 ovarian 118% | OVCAR-4 ovarian 97.3% | SK-OV-3 ovarian 119% | IGROV1 ovarian 80.6% | OVCAR-3 ovarian 88% | NCI/ADR-RES ovarian 104% | T-47D breast 78% | MDA-MB-435 melanoma 79.2% | SW-620 colon 89.1% | MCF7 breast 52.1% | HCT-116 colon 17.7% | HCC-2998 colon 101% | KM12 colon 81.9%

CCc1ccc(-c2cn3ccnc3c(-c3ccc4ncn(Cc5ccccc5)c4c3)n2)cc1
inactive: SR leukemia 50.1% | RPMI-8226 leukemia 44.6% | OVCAR-8 ovarian 69.2% | OVCAR-5 ovarian 85.1% | SK-OV-3 ovarian 99.4% | IGROV1 ovarian 75% | OVCAR-3 ovarian 68.8% | HS 578T breast 78.2% | NCI/ADR-RES ovarian 58.8% | BT-549 breast 84.1% | MDA-MB-435 melanoma 49.1% | SW-620 colon 81.2% | MCF7 breast 42% | HCT-116 colon 38.8% | HCC-2998 colon 74.8% | KM12 colon 54.3%
active: T-47D breast 5.18%

COc1ccc(-c2[nH][nH]c(=O)c2-c2nc3ccccc3s2)cc1
inactive: SR leukemia 99.2% | RPMI-8226 leukemia 99.4% | OVCAR-8 ovarian 106% | OVCAR-5 ovarian 105% | SK-OV-3 ovarian 106% | IGROV1 ovarian 105% | OVCAR-3 ovarian 110% | HS 578T breast 107% | NCI/ADR-RES ovarian 97.7% | T-47D breast 109% | BT-549 breast 97.6% | MDA-MB-435 melanoma 101% | SW-620 colon 101% | MCF7 breast 93.9% | HCT-116 colon 101% | HCC-2998 colon 99.6% | KM12 colon 101%

O=C(CCN1CCCC1)Nc1ccc2c(NCCCCc3ccccc3)c3ccccc3nc2c1
inactive: SK-OV-3 ovarian 53.9% | NCI/ADR-RES ovarian 80.8% | BT-549 breast 56.9%
active: SR leukemia -29% | RPMI-8226 leukemia -42.7% | OVCAR-8 ovarian 1.13% | OVCAR-5 ovarian 7.16% | OVCAR-4 ovarian -74.6% | IGROV1 ovarian -18.1% | OVCAR-3 ovarian -82.6% | T-47D breast -27.2% | MDA-MB-435 melanoma -91.2% | MCF7 breast -75.9% | HCT-116 colon -70.8% | HCC-2998 colon -90.9% | KM12 colon -79.1%
